Results filed as inconclusive are left out. Active and inactive are the calls of the source. The calls were made as follows: active = hit-call score of the fitted dose curve at least 0.9, where 1 is the maximum; inconclusive = response in the unintended direction; inactive = score below 0.9.
What was measured:
[1] = biological target: human Esterase Plasma (ES), BCHE (gene 590) (UniProt P06276); test: NVS_ENZ_hES: NovaScreen (NVS) Enzymatic Assay for human Esterase Plasma (ES) (AID 2283157)
Method in brief: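 Human plasma-derived enzyme, cell-free, colorimetric readout at 0.25 h. Primary screen 25 uM in duplicate; hits (e.g. ≥30% inhibition) rerun singleton up to 50 uM. DMSO = negative control/baseline.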

[2] = biological target: human Colony Stimulating Factor 1 Receptor (CSF1R), CSF1R (gene 1436) (UniProt P07333); test: NVS_ENZ_hCSF1R: NovaScreen (NVS) Enzymatic Assay for human Colony Stimulating Factor 1 Receptor (CSF1R) (AID 2283150)
Method in brief: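 Compounds screened in duplicate at 25 uM, then concentration-response (top 50 uM) for those passing threshold such as 30% inhibition; recombinant CSF1R activity measured 1 h post-dosing via fluorescent substrate/product mobility-shift separation, loss of signal versus DMSO.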

[3] = biological target: human Dual Specificity Protein Phosphatase 3 (DUSP3), DUSP3 (gene 1845) (UniProt P51452); test: NVS_ENZ_hDUSP3: NovaScreen (NVS) Enzymatic Assay for human Dual Specificity Protein Phosphatase 3 (DUSP3) (AID 2283152);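 also: phosphatase activity of recombinant human DUSP3 on a fluorogenic substrate without cells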
Method in brief: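 Cell-free fluorescence-intensity enzyme activity assay with recombinant protein and substrate; loss of signal fitted relative to DMSO baseline. Primary screen in duplicate at 25 uM, actives then run in concentration series; measured 0 h after dosing.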

[4] = biological target: human Elastase, ELANE (gene 1991) (UniProt P08246); test: NVS_ENZ_hElastase: NovaScreen (NVS) Enzymatic Assay for human Elastase (AID 2283153)
Method in brief: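 Concentration-response to 50 uM max, run singly for chemicals passing a threshold (e.g., 30% inhibition) in a duplicate 25 uM single-point screen. Neutrophil-derived human elastase, absorbance read-out of enzyme activity at 1.5 h; DMSO baseline.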

[5] = biological target: human Ephrin type-A Receptor 1 (EphA1), EPHA1 (gene 2041) (UniProt P21709); test: NVS_ENZ_hEphA1: NovaScreen (NVS) Enzymatic Assay for human Ephrin type-A Receptor 1 (EphA1) (AID 2283158);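 also: activity is signal loss versus DMSO meaning EphA1 kinase inhibition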
Method in brief: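 Here the EphA1 protein is recombinant and the substrate fluorescent, with electrophoretic separation before fluorescence detection at 1 hour. Signal loss against DMSO defines activity; plate controls included; follow-up concentration series reach 50 uM.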

[6] = biological target: human FYN Proto-Oncogene, Src family Tyrosine Kinase (Fyn), FYN (gene 2534) (UniProt P06241); test: NVS_ENZ_hFyn: NovaScreen (NVS) Enzymatic Assay for human FYN Proto-Oncogene, Src family Tyrosine Kinase (Fyn) (AID 2283161)
Method in brief: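 Cell-free kinase activity read by fluorescence after mobility-shift separation of substrate and product, 1 h post-dose. Initial single concentration 25 uM in duplicate, then concentration-response follow-up; DMSO baseline.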

[7] = biological target: Glycogen synthase kinase-3 beta (Homo sapiens) (UniProt P49841); test: NVS_ENZ_hGSK3b: NovaScreen (NVS) Enzymatic Assay for human Glycogen Synthase Kinase-3 beta (GSK3b) (AID 2283165)
Method in brief: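 Recombinant enzyme with specific fluorescent substrate, 1 h, product separated by electrophoretic mobility shift. Primary duplicate screen at 25 uM; actives (e.g. 30% inhibition) followed in singleton concentration-response to 50 uM. Signal loss fitted versus DMSO.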

[8] = biological target: human Janus Kinase 2 (Jak2), JAK2 (gene 3717) (UniProt O60674); test: NVS_ENZ_hJak2: NovaScreen (NVS) Enzymatic Assay for human Janus Kinase 2 (Jak2) (AID 2283169)
Method in brief: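 Single-point duplicate screen at 25 uM, with hits run in concentration series to a 50 uM top dose. Substrate-product separation by mobility shift with fluorescence detection, 1 h post-dosing; DMSO baseline.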

[9] = biological target: Histone deacetylase 3 (Homo sapiens) (UniProt O15379); test: NVS_ENZ_hHDAC3: NovaScreen (NVS) Enzymatic Assay for human Histone Deacetylase 3 (HDAC3) (AID 2283163)
Method in brief: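 Cell-free enzyme format: loss of fluorescent product after mobility-shift separation, 1 h incubation, recombinant human HDAC3. Single 25 uM duplicate screen first, then concentration series to a 50 uM top for hits; DMSO as baseline.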

[10] = biological target: human Casein Kinase 1-delta (CK1D), CSNK1D (gene 1453) (UniProt P48730); test: NVS_ENZ_hCK1D: NovaScreen (NVS) Enzymatic Assay for human Casein Kinase 1-delta (CK1D) (AID 2283148)
Method in brief: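 Recombinant human CK1-delta, cell-free; fluorescent substrate with electrophoretic mobility-shift separation of product, read 1 h after dosing. Single 25 uM duplicate screen, then concentration-response up to 50 uM; loss of signal vs DMSO.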

Chain of Glycogen synthase kinase-3 beta (Homo sapiens) (P49841 whole entry, looked up): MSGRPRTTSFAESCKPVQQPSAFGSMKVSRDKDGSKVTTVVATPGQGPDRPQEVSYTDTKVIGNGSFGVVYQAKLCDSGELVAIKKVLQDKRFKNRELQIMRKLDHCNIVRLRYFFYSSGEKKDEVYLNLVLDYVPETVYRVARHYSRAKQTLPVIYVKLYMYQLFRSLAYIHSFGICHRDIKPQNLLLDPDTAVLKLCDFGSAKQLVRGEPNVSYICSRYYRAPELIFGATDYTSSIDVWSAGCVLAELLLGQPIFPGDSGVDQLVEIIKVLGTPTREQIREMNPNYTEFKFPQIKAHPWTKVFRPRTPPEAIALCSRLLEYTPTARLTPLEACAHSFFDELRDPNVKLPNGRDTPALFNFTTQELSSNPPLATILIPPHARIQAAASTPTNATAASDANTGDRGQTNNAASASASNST
Chain of human Dual Specificity Protein Phosphatase 3 (DUSP3), DUSP3 (gene 1845) (P51452 whole entry, looked up): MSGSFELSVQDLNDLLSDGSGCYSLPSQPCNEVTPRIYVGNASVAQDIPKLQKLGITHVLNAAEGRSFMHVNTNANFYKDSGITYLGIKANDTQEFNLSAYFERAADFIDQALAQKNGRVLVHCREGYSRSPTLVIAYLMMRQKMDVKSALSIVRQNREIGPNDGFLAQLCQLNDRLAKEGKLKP
Chain of human Esterase Plasma (ES), BCHE (gene 590) (P06276 whole entry, looked up): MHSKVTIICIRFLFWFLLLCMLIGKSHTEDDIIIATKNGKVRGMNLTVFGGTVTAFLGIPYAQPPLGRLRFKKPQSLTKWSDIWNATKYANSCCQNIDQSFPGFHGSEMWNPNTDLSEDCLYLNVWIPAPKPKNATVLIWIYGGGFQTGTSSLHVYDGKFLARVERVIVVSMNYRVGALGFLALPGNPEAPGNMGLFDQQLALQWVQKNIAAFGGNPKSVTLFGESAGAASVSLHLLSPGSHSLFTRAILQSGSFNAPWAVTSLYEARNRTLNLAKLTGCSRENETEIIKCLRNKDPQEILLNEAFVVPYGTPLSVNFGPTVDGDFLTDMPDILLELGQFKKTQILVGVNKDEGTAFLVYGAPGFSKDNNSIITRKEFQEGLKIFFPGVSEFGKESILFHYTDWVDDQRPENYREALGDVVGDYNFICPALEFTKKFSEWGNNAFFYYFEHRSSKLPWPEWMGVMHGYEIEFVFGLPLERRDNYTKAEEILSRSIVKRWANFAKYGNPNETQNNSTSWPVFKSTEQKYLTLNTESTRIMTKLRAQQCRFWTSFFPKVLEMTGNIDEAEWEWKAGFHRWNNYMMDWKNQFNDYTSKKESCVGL
Chain of human Ephrin type-A Receptor 1 (EphA1), EPHA1 (gene 2041) (P21709 whole entry, looked up): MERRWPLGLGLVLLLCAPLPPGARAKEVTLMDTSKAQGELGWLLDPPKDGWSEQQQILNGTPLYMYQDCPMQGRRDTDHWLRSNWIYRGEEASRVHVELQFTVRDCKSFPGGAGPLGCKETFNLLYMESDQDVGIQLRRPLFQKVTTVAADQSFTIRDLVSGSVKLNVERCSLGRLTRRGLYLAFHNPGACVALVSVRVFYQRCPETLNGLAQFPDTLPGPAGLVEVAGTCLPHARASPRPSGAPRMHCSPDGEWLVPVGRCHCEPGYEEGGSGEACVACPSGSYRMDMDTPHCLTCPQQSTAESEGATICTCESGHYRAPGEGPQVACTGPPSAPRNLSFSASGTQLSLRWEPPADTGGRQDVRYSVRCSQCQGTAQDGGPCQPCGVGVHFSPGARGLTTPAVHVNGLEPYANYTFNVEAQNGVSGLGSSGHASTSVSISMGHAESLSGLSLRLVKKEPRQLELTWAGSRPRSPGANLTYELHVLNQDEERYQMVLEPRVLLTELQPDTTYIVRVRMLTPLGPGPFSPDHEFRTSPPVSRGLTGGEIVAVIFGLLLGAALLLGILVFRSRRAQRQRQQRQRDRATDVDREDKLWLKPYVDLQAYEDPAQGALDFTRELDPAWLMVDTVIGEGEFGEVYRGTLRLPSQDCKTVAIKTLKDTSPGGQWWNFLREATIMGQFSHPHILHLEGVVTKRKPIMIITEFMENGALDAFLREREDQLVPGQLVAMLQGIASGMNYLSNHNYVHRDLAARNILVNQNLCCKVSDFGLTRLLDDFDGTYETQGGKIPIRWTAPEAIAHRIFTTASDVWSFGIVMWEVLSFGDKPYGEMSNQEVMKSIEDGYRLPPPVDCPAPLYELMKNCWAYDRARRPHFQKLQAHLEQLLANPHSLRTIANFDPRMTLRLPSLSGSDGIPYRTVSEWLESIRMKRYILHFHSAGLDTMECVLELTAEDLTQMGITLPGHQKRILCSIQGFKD
Chain of Histone deacetylase 3 (Homo sapiens) (O15379 whole entry, looked up): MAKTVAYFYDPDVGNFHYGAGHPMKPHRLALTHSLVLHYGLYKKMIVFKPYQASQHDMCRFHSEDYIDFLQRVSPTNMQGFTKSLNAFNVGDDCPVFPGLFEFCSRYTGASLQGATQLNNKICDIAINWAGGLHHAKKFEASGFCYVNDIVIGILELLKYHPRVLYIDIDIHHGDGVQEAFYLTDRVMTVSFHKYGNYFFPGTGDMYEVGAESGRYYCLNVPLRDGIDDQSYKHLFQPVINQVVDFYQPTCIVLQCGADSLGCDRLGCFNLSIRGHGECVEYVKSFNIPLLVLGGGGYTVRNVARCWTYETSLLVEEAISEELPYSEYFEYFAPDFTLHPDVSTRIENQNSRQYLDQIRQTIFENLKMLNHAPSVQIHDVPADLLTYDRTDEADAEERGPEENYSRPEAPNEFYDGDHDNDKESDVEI
Chain of human Colony Stimulating Factor 1 Receptor (CSF1R), CSF1R (gene 1436) (P07333 whole entry, looked up): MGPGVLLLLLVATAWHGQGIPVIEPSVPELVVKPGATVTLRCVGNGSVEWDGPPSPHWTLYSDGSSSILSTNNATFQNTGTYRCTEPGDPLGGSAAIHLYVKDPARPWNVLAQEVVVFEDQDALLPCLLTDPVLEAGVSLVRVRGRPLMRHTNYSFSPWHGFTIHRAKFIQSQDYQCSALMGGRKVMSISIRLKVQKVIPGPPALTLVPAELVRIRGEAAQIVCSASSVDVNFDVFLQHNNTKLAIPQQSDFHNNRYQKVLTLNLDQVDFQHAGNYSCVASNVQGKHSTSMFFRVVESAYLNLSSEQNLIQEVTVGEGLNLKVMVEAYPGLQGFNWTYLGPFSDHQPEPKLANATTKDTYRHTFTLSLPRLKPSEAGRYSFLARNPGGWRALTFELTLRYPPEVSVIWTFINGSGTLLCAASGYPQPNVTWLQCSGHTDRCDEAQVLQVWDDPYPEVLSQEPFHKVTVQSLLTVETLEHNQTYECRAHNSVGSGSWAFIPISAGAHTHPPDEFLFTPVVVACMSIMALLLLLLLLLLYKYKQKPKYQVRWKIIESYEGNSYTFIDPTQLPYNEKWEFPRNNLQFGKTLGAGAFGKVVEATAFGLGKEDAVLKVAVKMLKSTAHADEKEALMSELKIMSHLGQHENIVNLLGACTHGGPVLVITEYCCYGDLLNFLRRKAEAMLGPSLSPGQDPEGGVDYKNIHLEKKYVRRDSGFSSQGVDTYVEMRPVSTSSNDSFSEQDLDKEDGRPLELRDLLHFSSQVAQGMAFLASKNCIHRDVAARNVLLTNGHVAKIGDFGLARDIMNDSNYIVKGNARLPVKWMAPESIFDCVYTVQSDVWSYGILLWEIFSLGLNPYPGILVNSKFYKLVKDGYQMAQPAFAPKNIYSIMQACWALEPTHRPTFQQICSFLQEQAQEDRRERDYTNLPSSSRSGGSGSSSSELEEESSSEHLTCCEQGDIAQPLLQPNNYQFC
Chain of human Casein Kinase 1-delta (CK1D), CSNK1D (gene 1453) (P48730 whole entry, looked up): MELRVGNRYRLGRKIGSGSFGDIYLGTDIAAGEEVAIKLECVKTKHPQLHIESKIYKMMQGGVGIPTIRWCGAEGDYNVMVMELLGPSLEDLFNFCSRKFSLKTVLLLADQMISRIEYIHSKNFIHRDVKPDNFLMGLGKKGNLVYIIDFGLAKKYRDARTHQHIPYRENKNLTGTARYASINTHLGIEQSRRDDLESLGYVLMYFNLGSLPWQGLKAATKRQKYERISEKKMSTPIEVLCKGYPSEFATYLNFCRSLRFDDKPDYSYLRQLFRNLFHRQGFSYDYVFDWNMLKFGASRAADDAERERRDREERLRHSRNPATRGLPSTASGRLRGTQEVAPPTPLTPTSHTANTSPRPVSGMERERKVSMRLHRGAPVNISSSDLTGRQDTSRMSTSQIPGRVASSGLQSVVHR
Chain of human FYN Proto-Oncogene, Src family Tyrosine Kinase (Fyn), FYN (gene 2534) (P06241 whole entry, looked up): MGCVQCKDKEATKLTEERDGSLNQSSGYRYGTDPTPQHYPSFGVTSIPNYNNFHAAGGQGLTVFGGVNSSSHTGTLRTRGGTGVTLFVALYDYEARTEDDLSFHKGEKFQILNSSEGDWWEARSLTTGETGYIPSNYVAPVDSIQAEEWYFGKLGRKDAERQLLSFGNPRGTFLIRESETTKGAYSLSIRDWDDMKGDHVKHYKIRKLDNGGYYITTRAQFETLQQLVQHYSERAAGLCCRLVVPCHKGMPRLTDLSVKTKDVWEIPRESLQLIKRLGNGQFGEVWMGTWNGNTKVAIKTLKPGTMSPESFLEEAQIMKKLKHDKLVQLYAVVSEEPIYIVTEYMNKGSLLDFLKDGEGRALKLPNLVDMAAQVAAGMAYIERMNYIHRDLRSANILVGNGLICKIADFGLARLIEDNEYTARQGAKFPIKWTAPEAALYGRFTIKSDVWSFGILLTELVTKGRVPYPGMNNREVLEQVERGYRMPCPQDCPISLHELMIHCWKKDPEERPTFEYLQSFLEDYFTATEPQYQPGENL
Chain of human Elastase, ELANE (gene 1991) (P08246 whole entry, looked up): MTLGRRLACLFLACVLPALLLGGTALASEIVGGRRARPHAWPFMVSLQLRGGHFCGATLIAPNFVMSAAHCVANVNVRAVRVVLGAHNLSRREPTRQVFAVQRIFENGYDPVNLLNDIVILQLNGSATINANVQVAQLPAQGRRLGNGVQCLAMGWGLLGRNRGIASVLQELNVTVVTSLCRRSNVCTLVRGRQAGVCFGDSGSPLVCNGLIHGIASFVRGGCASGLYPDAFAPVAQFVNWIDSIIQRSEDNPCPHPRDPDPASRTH

N=C(N)c1ccc(OCCCCCOc2ccc(C(=N)N)cc2)cc1
AC50 [1]: 6.56 µM (active)

Cc1[nH]nc2c1N=C(c1ccccc1Cl)c1cc([N+](=O)[O-])ccc1N2
AC50 [2]: 0.00229 µM (active) | AC50 [3]: 16.9 µM (active) | AC50 [4]: 4.93 µM (active) | AC50 [5]: 8.96 µM (active) | outcome [6]: inactive | AC50 [7]: 0.00229 µM (active) | AC50 [8]: 0.00328 µM (active)

CCCCCCCCCCCC
outcome [5]: inactive

CC(C)(C)c1ccc(O)c(O)c1
outcome [5]: inactive

CCC(C)c1ccccc1O (stereo not drawn)
outcome [9]: inactive

O=C(NO)c1ccccc1
outcome [5]: inactive

CCCCCCCCCCCCCCCCCC[N+](C)(C)Cc1ccccc1
AC50 [3]: 4.54 µM (active) | outcome [5]: inactive

Cc1ccc(C(=O)c2ccccc2)cc1
outcome [5]: inactive

CCCCCCCCCCCCOS(=O)(=O)O
outcome [10]: inactive | AC50 [2]: 29.1 µM (active) | outcome [5]: inactive | outcome [9]: inactive

CCCCc1oc2ccccc2c1C(=O)c1cc(I)c(OCCN(CC)CC)c(I)c1
outcome [1]: inactive

CCCCCCCCCCCCCCCC(=O)OC
AC50 [3]: 6.25 µM (active)

O=C(c1ccccc1)c1ccccc1
outcome [7]: inactive

CS(=O)(=O)c1ccc([C@@H](CC2CCCC2)C(=O)Nc2cnccn2)cc1Cl
outcome [10]: inactive | AC50 [3]: 6.36 µM (active)

CCCCC=O
outcome [7]: inactive

CN(C)CCOC(c1ccccc1)c1ccccc1
AC50 [1]: 11.4 µM (active)

O=C(CCCN1CCC(O)(c2ccc(Cl)cc2)CC1)c1ccc(F)cc1
AC50 [1]: 6.15 µM (active)

CC1=NN(c2ccccc2)C(=O)C1
outcome [5]: inactive

— PubChem BioAssay (EPA / NIEHS)
